NIH3T3 tox: Cytotoxic Profiling in NIH 3T3 Cell Line of Diverse Libraries Using Quantitative High-Throughput Screening; NIH 3T3 viability, CellTiter-Glo ATP luminescence, 48-72 h; AID 1345082, 2018; actives 4.3% (n = 94,000); Potency, µM (series often up to 96.7 µM), for inactives: at the highest dose activity change, negative = cytotoxicity, hits mostly inhibitors; further: nearly all actives have a fitted effect of over 55% in size
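Mouse fibroblast NIH 3T3 cells, 400 per well, received compound via pintool and were incubated for 48 or 72 hr prior to CellTiter-Glo ATP luminescence measurement.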
HEK293 tox: Cytotoxic Profiling in HEK 293 Cell Line of Diverse Libraries Using Quantitative High-Throughput Screening | HEK 293 viability, ATP luminescence (CellTiter-Glo), 48-72 h | Potency, µM (doses to about 115 µM), without a hit: at the top dose activity change, negative = cytotoxicity, most hits filed as inhibitors | actives 6.6% (n = 94,000) | AID 1345083, 2018; further: nearly all actives have a fitted effect of over 60% in size
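qHTS cytotoxicity; HEK 293, 250 cells/well; compound pinned; 48 or 72 hr, 37 degree Celsius, 5% CO2, 95% humidity; CellTiter-Glo, 10 min RT; luminescence (ATP).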
FLuc inh: Firefly luciferase inhibition profiling of diverse chemical library using quantitative high-throughput screening | purified P. pyralis luciferase, luminescence, biochemical | actives 2.5% (n = 76,000) | Potency, µM (titrated, usually from 115 µM), most hits filed as inhibitors; further: nearly all actives have a fitted effect of over 65% in size
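Purified 10nM P. pyralis luciferase with 10uM D-luciferin and 10uM ATP in 50mM Tris acetate pH 7.5, 10mM Mg acetate, 0.01% Tween-20, 0.05% BSA. qHTS titration; luminescence read by CCD imager.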
GPT2 inhibitor: Primary qHTS assay for inhibitors of Glutamate pyruvate transaminase 2 (GPT2). Potency, µM (doses to about 57.7 µM), for the others: top-dose activity change, negative = inhibition, actives largely listed as inhibitors. actives 0.25% (n = 100,000). Alanine aminotransferase 2 (Homo sapiens), Q8TD30. Recombinant GPT2, coupled pyruvate oxidase/HRP Amplex Red fluorescence. AID 1671188, 2021; further: nearly all actives have a fitted effect of over 60% in size
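Recombinant GPT2 (10ng/uL) with 250uM a-KG and 2mM L-alanine, 30 min at room temperature, in HEPES pH 7.5 buffer. Pyruvate detected by pyruvate oxidase/HRP/Amplex Red fluorescence after 30 min in the dark; AOA (50uM) as positive control.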
hNpr1 antagonist: Natriuretic polypeptide receptor (hNpr1) antagonism - Primary qHTS. Atrial natriuretic peptide receptor 1 (Homo sapiens), P16066. Potency, µM (titrated, usually from 46.3 µM), for the others: top-dose activity change, negative = inhibition, usual class: inhibitors. actives 1.6% (n = 76,000). HEK293 hNpr1 GloSensor cGMP, ANP-stimulated luminescence. AID 1347048, 2019; calls by dose curve; further: nearly all actives have a fitted effect of over 60% in size
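Compound pre-incubated 30 min at room temperature on GloSensor-loaded HEK293 cells stably carrying hNpr1 and the pGS-40F cGMP biosensor. Stimulation uses hNppA at 0.1 nM final; luminescence is taken at baseline and 20 min post-agonist.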
* hit, by the source's call; i = inactive; ? = inconclusive; · = no result given; [ ] = dose if it differs, or a comment. Sampled rows, rich in hits. Any-hit rate of the full collection: about 10%. Unless noted, the call rests on the fitted dose curve; in most records, active means well fitted curve in the direction sought with a large enough effect; inconclusive means small, poorly fitted or top-dose-only effect, or another doubt; inactive means no such curve, though single readings can be large; an effect the other way counts as inactive or inconclusive. On the % scale 0 is the no-effect control and ±100 the full control effect; potency means the concentration at half of the fitted maximal effect.

SMILES	NIH3T3 tox	HEK293 tox	FLuc inh	GPT2 inhibitor	hNpr1 antagonist
O=C(NCC(F)(F)F)c1cc(-c2cccc(C(F)(F)F)c2)c2cccn2n1	?	35.5µM*	·	i	·
CN(Cc1cc(C[C@H]2CNCC[C@H]2CC(=O)N2CCN(c3ccccc3)CC2)no1)c1ccccc1	20µM*	?	i	-3.1%	-17.4%
O=C(c1ccc(Cl)cc1)N1CCOCC2(C1)CN([S+](=O)([O-])c1ccccc1)C2	50.1µM*	?	i	-2.6%[88.5 µM]	1.0%[70.6 µM]
Cc1cccc(-c2cccc(CN3CCC(NC(=O)NC(C)C)CC3)c2)c1	?	?	·	i	·
c1ccc(CN2CC[C@H](c3nnc(Cc4c[nH]c5ccccc45)o3)C2)cc1	?	?	i	2.2%[88.5 µM]	2.5%[70.6 µM]
O=C(Cc1ccccc1)N1CCCCCC1c1nnc(-c2ccccc2)o1 (centres undefined)	-19.9%	?	·	3.9%	·
Cc1cccc(CN2CCCC(Cc3ncc(C)n3C(C)C)C2)c1 (centres undefined)	?	?	·	i	·
Cc1nn(Cc2ccccc2)c(C)c1[C@@H]1C=C[C@@H](NC(=O)c2ccco2)C1	?	70.8µM*	i	1.0%[88.5 µM]	-1.5%[70.6 µM]
Cc1ccc(-c2cc(N3CCC(CNC(=O)c4n[nH]c5c4CCCC5)CC3)n[nH]2)cc1	28.2µM*	?	?	?	?
COc1ccc(CNC(=O)Cn2c(N3CCc4ccccc4C3)nc(C)cc2=O)cc1	?	?	i	3.8%	-9.9%
Cc1ccsc1CN1CCc2c(sc3ncnc(N(C)C)c23)C1	?	?	i	?	-5.1%
O=c1n(-c2ccncc2)nc2n1CCN(Cc1cccc3ccccc13)C2	?	44.7µM*	i	?	?
COc1ccc(-c2ccc3ncc(Nc4cccc(C(F)(F)F)c4)n3n2)cn1	?	44.7µM*	i	?	-29.8%[70.6 µM]
CN1Cc2ccc(NCc3ccccc3)nc2C(C)(C(=O)NCc2cccs2)C1 (centres undefined)	79.4µM*	?	i	-0.8%[88.5 µM]	-19.4%[70.6 µM]
Cc1cccc(-c2cccc(CN3CCC(NC(=O)c4ccc(F)cc4)CC3)c2)c1	?	?	·	-6.0%	·
COc1ccc(C(=O)N2CCCC(n3cc(-c4nc(-c5ccccc5)no4)nn3)C2)cc1 (centres undefined)	?	28.2µM*	?	-9.6%	?
COc1cccc(Nc2ccc3c(n2)C(C)(C(=O)NCc2cccs2)CN(C)C3)c1 (centres undefined)	?	?	i	-8.7%[88.5 µM]	-4.6%[70.6 µM]
CCc1nc2c(c(-c3ccc(Cl)cc3)n1)CN(Cc1cccc3ccccc13)CC2	31.6µM*	79.4µM*	i	i	0.4%
O=C(NCC1CC1)c1ccc2c(c1)C1(CCN(CC3CC3)C1)CN2Cc1ccccc1 (centres undefined)	79.4µM*	?	i	-11.7%[88.5 µM]	-9.1%[70.6 µM]
CC(C)c1nc2c(c(-c3ccc(Cl)cc3)n1)CN(C(=O)c1ccccc1Cl)CC2	?	?	·	i	·
COc1ccccc1Nc1ccnc(N2CCN(C(C)=O)CC2)n1	-24.5%[138 µM]	4.6%[172 µM]	·	1.6%[88.5 µM]	·
O=C(c1ccccc1)N1CCC2(CC1)C(=O)NN=C2c1cccnc1	-10.7%	1.4%	i	i	0.0%
CN(Cc1ccccc1C(F)(F)F)C(=O)Nc1ccccc1	?	?	?	0.6%[88.5 µM]	0.0%[70.6 µM]
O=C(c1nnc(COc2ccc(F)c(F)c2)n1-c1ccccc1)N1CCC[C@@H]1c1cccc(F)c1	10µM*	?	i	3.8%	-10.5%
O=C(Nc1ccc2c(N3CCOCC3)ncnc2c1)c1ccc(Br)o1	?	39.8µM*	i	i	2.8%
SMILES	NIH3T3 tox	HEK293 tox	FLuc inh	GPT2 inhibitor	hNpr1 antagonist
CCCn1cc(CNC(=O)c2cc3c(s2)CCC(C)C3)cn1 (centres undefined)	?	?	31.6µM*	-10.5%	?
CCc1cc(=O)n(CC(=O)Nc2ccc(OC)cc2)c(-c2ccccc2)n1	?	?	i	-5.9%	-3.2%
COCc1ccc2c(c1)c(OC(C)(C)C(=O)NCCN(C)C)nn2Cc1ccccc1	89.1µM*	-26.6%[172 µM]	i	i	-2.9%[70.6 µM]
CC(C)NC(=O)c1ccc2c(c1)C1(CCN(CC3CC3)C1)CN2Cc1ccccc1 (centres undefined)	89.1µM*	?	i	i	0.6%[70.6 µM]
CC(C(=O)N1CC(Oc2ccc(-c3noc(-c4ccncc4)n3)cc2)C1)c1ccccc1 (centres undefined)	25.1µM*	?	·	i	·
COc1ccc(-c2cn3cc(C(=O)NCCc4ccc(Cl)cc4)nc3s2)cc1	-25.5%	-5.9%	·	i	·
COc1ccc2[nH]c3c(c2c1)CCNC31CCN(C(=O)c2ccc(OC)nc2)CC1	?	?	i	-24.0%	7.2%
COc1ccc(CC(=O)N2CCC3(CC2)CC(c2cccc(C(F)(F)F)c2)=NO3)cc1	?	39.8µM*	·	·	·
O=C(C[C@H]1NC(=O)c2ccccc2NC1=O)Nc1cccc(C(F)(F)F)c1	?	44.7µM*	i	3.5%	-0.1%
O=C(NCc1ccc(F)cc1)c1nc2sccn2c1-c1ccc(C(F)(F)F)cc1	14.1µM*	?	·	i	·
COc1ccc(NC(=O)CCn2ccn3nc4c(c3c2=O)CCCC4)cc1OC	-15.8%	?	i	i	-13.2%
CC(C)CC(=O)N1CCC(Oc2nccnc2N(C)C)C1 (centres undefined)	3.0%	-5.0%	31.6µM*	-5.4%	3.1%
COc1ccc(CCNC(=O)C2CCc3nnc(CNC(C)=O)n32)cc1 (centres undefined)	-20.2%	-11.9%	·	2.8%	·
O=c1c2nc(-c3cccc(O)c3)ccc2ncn1C1CC1	63.1µM*	-28.5%[230 µM]	?	0.3%[88.5 µM]	1.3%[70.6 µM]
O=C(Nc1ccncn1)[C@@H]1C[C@@H](c2cccc(C(F)(F)F)c2)N(CC2CCOCC2)C1	?	79.4µM*	i	-5.7%[88.5 µM]	-6.7%[70.6 µM]
CCC(=O)NCc1cccnc1Oc1ccccc1OC	i	-5.0%	i	i	2.6%
Cc1ccc(-n2nc(-c3c(C)nc4scc(CC(=O)NCc5ccco5)n4c3=O)cc2C)cc1	-4.3%	?	i	-2.0%	4.4%

Source: PubChem (National Center for Advancing Translational Sciences (NCATS))
